Among the data in PubChem BioAssay (NCATS) are Potency, outcome and max response values, retold here.

Where “and” joins values, the source holds several entries; their conditions need not be identical. Equal values may be shown once. Inconclusive results are not listed. Some compounds were tested as several samples or in several runs, with calls that do not always agree. Calls of active or inactive are those of the source. Unless noted, calls come from the whole dose curve; as a rule, active = well fitted curve in the direction sought with a large enough effect; inconclusive = small, poorly fitted or top-dose-only effect, or another doubt; inactive = no such curve, though single readings can be large; an effect the other way counts as inactive or inconclusive.

A short description of assay [1]: Primary qHTS for small molecule stabilizers of the endoplasmic reticulum resident proteome: Secreted ER Calcium Modulated Protein (SERCaMP) assay (AID 1508630). Note: potency is the fitted concentration of half-maximal effect. In outline: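 The SH-SY5Y reporter protocol was run at 3 concentrations up to 38.3 uM (primary) or 11 concentrations (follow-up): 16 h compound, 100 nM thapsigargin for 4 h, then extracellular luciferase luminescence.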

A short description of assay [2]: A High-Content qHTS Against Drug Library for the Identification of Small Molecules that Inhibit DYT1 Early Onset Primary Dystonia-Associated Cell Pathology (AID 1645839; calls by dose curve; note: series mostly up to about 46 µM). The method, boiled down:
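High-content imaging quantified EGFP-TorsinA mislocalization in HEK293-derived cells inducibly expressing DYT1 mutant torsinA, after 48 h exposure to compound given together with tetracycline induction. Cell count served as a toxicity channel alongside %pathology.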

The target in assay [3] is Cytochrome P450 2D6 (Homo sapiens) (UniProt P10635). The assay can be described thus: Cytochrome P450 family 2 subfamily D member 6 (CYP2D6) small molecule antagonists: luciferase biochemical (cell-free) qHTS assay (AID 1645840; active = well fitted curve in the direction sought with a large enough effect in the repeat runs; an effect the other way counts as inactive or inconclusive; note: nearly all actives have a fitted effect of over 55% in size; note: potency is the fitted concentration of half-maximal effect). The method, boiled down: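 P450-Glo CYP2D6 system: proluciferin substrate converted by enzyme to luciferin, read by luminescence proportional to activity. Enzyme-substrate mix with compound 10 min at room temperature, then NADPH regeneration 1 h before detection reagent.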

For assay [4], the target named is Cytochrome P450 2C9 (Homo sapiens) (UniProt P11712). The assay is described as follows: Cytochrome P450 family 2 subfamily C member 9 (CYP2C9) small molecule antagonists: luciferase biochemical (cell-free) qHTS assay (AID 1645842; active = well fitted curve in the direction sought with a large enough effect in the repeat runs; an effect the other way counts as inactive or inconclusive; note: nearly all actives have a fitted effect of over 55% in size; note: potency is the fitted concentration of half-maximal effect). In outline:
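P450-Glo CYP2C9 system: proluciferin substrate with enzyme in mix containing 0.4% BSA, 10 min at room temperature, then NADPH regeneration solution added and incubated 1 h at 37C. Detection reagent stopped reaction; luminescence read after 20 min as RLU.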

A short description of assay [5]: Primary qHTS for inhibitors of nuclear receptor binding SET domain protein 2 (NSD2) in an isogenic RCH-ACV NSD2 p.E1099K mutant (9B) (AID 1645876). Note: nearly all actives have a fitted effect of over 70% in size. Note: potency is the fitted concentration of half-maximal effect.
Assay [6] is described as follows: NCATS anti-infectives library activity on HEK293 viability as a counter-qHTS vs the C. elegans viability qHTS (AID 1745854).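 Note: HEK293 cells exposed to compounds for 24 hr before the viability read; % is set by controls: 0 for no effect and ±100 for the full control effect.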 The method, boiled down: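 Counter-screen for cytotoxicity: HEK293, 24 hr, 37C, compounds up to 41.7 uM final (a dilution series, 1:5). Readout CellTiter-Glo luminescence, 10 min RT. Digitonin control, […] uM final.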
Assay [7] is described as follows: Primary qHTS for inhibitors of nuclear receptor binding SET domain protein 2 (NSD2) in an RCH-ACV wild type WT cells (2C) (AID 1645877). Note: nearly all actives have a fitted effect of over 70% in size. Note: potency is the fitted concentration of half-maximal effect.
The target of assay [8] is Cytochrome P450 3A4 (Homo sapiens) (UniProt P08684). The assay can be described thus: Cytochrome P450 family 3 subfamily A member 4 (CYP3A4) small molecule antagonists: luciferase qHTS assay (AID 1645841; active = well fitted curve in the direction sought with a large enough effect in the repeat runs; an effect the other way counts as inactive or inconclusive; note: nearly all actives have a fitted effect of over 45% in size). The method, boiled down: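 Luminescent CYP3A4 activity readout: compounds plus enzyme-substrate mix 10 min at room temperature, reaction started with NADPH regenerating system for 1 h, stopped with detection reagent, read after 20 min. Ketoconazole served as control.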

Assay [9] is described as follows: Cell Viability qHTS for small molecule stabilizers of the endoplasmic reticulum resident proteome (AID 1508629).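 Note: human SH-SY5Y neuroblastoma cells carrying the GLuc-SERCaMP reporter; compound exposure about 46 h in total before the viability read; % is set by controls: 0 for no effect and ±100 for the full control effect.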 As to conditions: cell viability counter-screen, 100 nM thapsigargin for final 4 h.

Cytochrome P450 2C9 (Homo sapiens), sequence (P11712 whole entry, looked up): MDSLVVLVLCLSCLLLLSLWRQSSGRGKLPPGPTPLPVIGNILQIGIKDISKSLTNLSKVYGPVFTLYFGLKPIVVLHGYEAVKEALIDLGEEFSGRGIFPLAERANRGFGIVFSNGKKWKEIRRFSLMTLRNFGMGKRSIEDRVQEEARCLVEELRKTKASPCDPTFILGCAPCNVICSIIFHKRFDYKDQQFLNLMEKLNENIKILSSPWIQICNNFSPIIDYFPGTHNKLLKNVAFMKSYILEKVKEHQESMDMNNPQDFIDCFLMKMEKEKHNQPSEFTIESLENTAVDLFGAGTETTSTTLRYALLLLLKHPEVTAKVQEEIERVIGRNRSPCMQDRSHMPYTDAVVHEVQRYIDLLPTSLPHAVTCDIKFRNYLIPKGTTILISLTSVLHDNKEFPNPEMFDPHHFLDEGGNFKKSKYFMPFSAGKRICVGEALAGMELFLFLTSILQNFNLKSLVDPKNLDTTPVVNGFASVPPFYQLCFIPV
Cytochrome P450 3A4 (Homo sapiens), sequence (P08684 whole entry, looked up): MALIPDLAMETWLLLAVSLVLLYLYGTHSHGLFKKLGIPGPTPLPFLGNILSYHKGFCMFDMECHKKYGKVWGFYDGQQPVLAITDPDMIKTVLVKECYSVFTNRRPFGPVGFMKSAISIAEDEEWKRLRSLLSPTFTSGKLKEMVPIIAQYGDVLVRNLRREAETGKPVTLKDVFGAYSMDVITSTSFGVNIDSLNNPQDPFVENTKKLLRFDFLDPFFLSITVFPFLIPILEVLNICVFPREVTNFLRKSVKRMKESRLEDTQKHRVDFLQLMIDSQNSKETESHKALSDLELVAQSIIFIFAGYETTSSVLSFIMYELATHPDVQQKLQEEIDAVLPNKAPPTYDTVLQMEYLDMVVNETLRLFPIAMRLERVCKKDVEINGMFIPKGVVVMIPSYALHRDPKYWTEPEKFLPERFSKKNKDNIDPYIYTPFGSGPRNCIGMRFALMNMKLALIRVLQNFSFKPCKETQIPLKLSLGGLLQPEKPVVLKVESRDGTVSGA
Cytochrome P450 2D6 (Homo sapiens), sequence (P10635 whole entry, looked up): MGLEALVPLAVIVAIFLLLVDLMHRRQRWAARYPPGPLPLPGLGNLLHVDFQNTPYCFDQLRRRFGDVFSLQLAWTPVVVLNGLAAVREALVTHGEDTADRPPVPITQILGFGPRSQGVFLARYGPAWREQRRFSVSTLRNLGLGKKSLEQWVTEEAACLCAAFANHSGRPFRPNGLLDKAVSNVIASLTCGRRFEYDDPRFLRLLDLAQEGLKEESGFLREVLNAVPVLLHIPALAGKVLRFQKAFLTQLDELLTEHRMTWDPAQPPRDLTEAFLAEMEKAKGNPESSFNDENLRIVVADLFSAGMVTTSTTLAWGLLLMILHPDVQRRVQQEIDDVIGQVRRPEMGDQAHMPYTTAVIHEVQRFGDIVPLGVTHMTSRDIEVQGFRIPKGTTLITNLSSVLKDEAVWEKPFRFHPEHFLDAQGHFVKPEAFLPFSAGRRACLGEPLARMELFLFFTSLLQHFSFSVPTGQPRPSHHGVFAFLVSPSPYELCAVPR

As to `NS(=O)(=O)c1cc2c(cc1Cl)NC(C(Cl)Cl)NS2(=O)=O` (stereo not given), the Potency entry in assay [1], in assay [2], in [3], in assay [4] and in [5] was “inactive” in each case.
Turning to `Cc1nnc(C(=O)NC(C)(C)c2nc(C(=O)NCc3ccc(F)cc3)c(O)c(=O)n2C)o1`, the Potency entry in assay [1], in assay [2], in [3], in assay [4], in assay [5] and in assay [6] was “inactive” in each case.
In the case of `CC(C)C[C@H](NC(=O)[C@H](CCc1ccccc1)NC(=O)CN1CCOCC1)C(=O)N[C@@H](Cc1ccccc1)C(=O)N[C@@H](CC(C)C)C(=O)[C@@]1(C)CO1`, the Potency result in assay [1], in [2], in assay [3] and in [4] was “inactive” throughout. Moreover, the Potency in assay [5] was 7.5 nM (active) and 10.5 nM (active).
In the case of `Cc1oc(=O)oc1CN1CCN(c2cc3c(cc2F)c(=O)c(C(=O)O)c2n3C(C)S2)CC1` (stereo not given), the Potency entry in assay [1], in assay [2], in assay [3], in assay [4], in [5] and in [6] was “inactive” throughout.
As for `Cc1noc(NS(=O)(=O)c2ccc(N)cc2)c1C`, the Potency entry in [1], in assay [2] and in [3] was “inactive” in each case.
For `CCOC(=O)c1ccc(C#Cc2ccc3c(c2)C(C)(C)CCS3)nc1`, the Potency result in assay [1], in assay [2], in [3], in [4], in assay [5] and in assay [7] was “inactive” in each case.
Regarding `NC(N)=NC(N)=NCCc1ccccc1`, the Potency entry in assay [1] and in assay [2] was “inactive” each time. For the same compound, the Potency in [3] is 6.17 µM (active).
As for `CNC1CCCN(c2c(F)cc3c(=O)c(C(=O)O)cn(C4CC4)c3c2OC)C1` (stereo not given), the Potency result in assay [1], in [2], in [3], in assay [5] and in assay [7] was “inactive” each time. In addition, the result in assay [8] was inactive.
For the compound `CCn1cc(C(=O)O)c(=O)c2cc(F)c(N3CCNCC3)nc21`, the max response in assay [9] was 28.2% (inactive). Moreover, the Potency result in [1], in assay [3], in assay [5] and in assay [7] was “inactive” in each case.
As to `O=S(=O)(O)CCS`, the Potency entry in assay [1], in [2], in assay [3], in [4], in assay [5] and in assay [7] was “inactive” each time. In assay [8], the outcome was inactive.
Take `S=P(N1CC1)(N1CC1)N1CC1`: the max response in [9] was 22.2% (inactive). In addition, the Potency entry in assay [2] and in assay [5] was “inactive” in each case. The Potency in assay [3] was 53 µM (active); in assay [4], 36.4 µM (active).
Consider `Nc1ccc(S(=O)(=O)Nc2ccccn2)cc1`, for which the Potency entry in assay [1], in [2], in [3], in assay [4], in assay [5] and in assay [7] was “inactive” each time.
On to `CCCc1nc(C)c2c(=O)[nH]c(-c3cc(S(=O)(=O)N4CCN(CC)CC4)ccc3OCC)nn12`, for which the Potency entry in [1], in [2], in assay [3] and in [5] was “inactive” each time.
Regarding `COCCCOc1cc(C[C@@H](C[C@H](N)[C@@H](O)C[C@H](C(=O)NCC(C)(C)C(N)=O)C(C)C)C(C)C)ccc1OC`, the Potency entry in assay [1], in assay [2], in [3], in [4] and in assay [7] was “inactive” each time.
With `CCC(=O)O[C@]1(C(=O)CCl)[C@@H](C)C[C@H]2[C@@H]3CCC4=CC(=O)C=C[C@]4(C)[C@@]3(F)[C@@H](O)C[C@@]21C`, the Potency result in assay [1] and in [2] was “inactive” each time. For the same compound, the Potency in assay [3] is 11 µM (active); in assay [4] it was 17.4 µM (active); in [5], 23.5 µM (active); in [7] it was “inactive and 1 nM (active)”.
Consider `O=C(NCC1CN(c2ccc(N3CCOCC3=O)cc2)C(=O)O1)c1ccc(Cl)s1` (stereo not given), for which the Potency entry in assay [1], in assay [2] and in [3] was “inactive” each time.
For the compound `O=NN(CCCl)C(=O)NC1CCCCC1`, the Potency result in assay [1], in assay [2], in [3], in assay [4] and in assay [5] was “inactive” in each case. Besides, the outcome in [8] was inactive.
With `CCCc1cc(C(N)=S)ccn1`, the Potency entry in assay [1], in [2], in assay [3], in assay [4] and in [5] was “inactive” throughout.
As to `CN1CCN(c2c(F)cc3c(=O)c(C(=O)O)cn4c3c2OCN4C)CC1`, the Potency entry in assay [1], in assay [2], in [3] and in [4] was “inactive” in each case.
Regarding `COc1ccc2c(c1)c(CC(=O)OCC(=O)O)c(C)n2C(=O)c1ccc(Cl)cc1`, the Potency result in assay [1], in [2], in [3] and in assay [4] was “inactive” in each case.
With `CCOC(=O)c1ccc(OC(=O)CCCCCN=C(N)N)cc1`, the Potency entry in assay [1], in assay [2], in assay [4], in assay [5] and in [6] was “inactive” each time. Besides, the Potency in [3] was 0.0977 µM (active); in [7], 23.5 µM (active).
Consider `COc1c(N2CCNC(C)C2)c(F)cc2c(=O)c(C(=O)O)cn(C3CC3)c12` (stereo not given), for which the max response in assay [9] was -1.18% (inactive) and 19.6% (inactive). The Potency in [1] is 20 µM (active). Besides, the Potency entry in assay [2], in [3], in [4], in assay [5] and in assay [7] was “inactive” in each case.
In the case of `COc1cc(NCc2ccc3nc(N)nc(N)c3c2C)cc(OC)c1OC`, the Potency entry in [1] and in [2] was “inactive” in each case. The Potency in assay [3] is 6.92 µM (active); in [4], 12.3 µM (active); in assay [5], 13.3 nM (active) and 1.05 µM (active); in [7], 15 nM (active) and 1.18 µM (active).
On to `CC(C)(Sc1cc(C(C)(C)C)c(O)c(C(C)(C)C)c1)Sc1cc(C(C)(C)C)c(O)c(C(C)(C)C)c1`, for which the Potency result in [1], in assay [2], in assay [3], in [4], in assay [5] and in [6] was “inactive” each time. Further, the Potency result in assay [7] was “inactive and 8.33 µM (active)”.
In the case of `COc1ccc2cc3[n+](cc2c1OC)CCc1cc2c(cc1-3)OCO2`, the Potency result in assay [1], in assay [2] and in [4] was “inactive” each time. In addition, the Potency in assay [3] is 1.55 µM (active); in [5], 11.9 µM (active) and 5.9 µM (active); in assay [7] it was 11.9 µM (active) and 3.32 µM (active).
As to `COC(=O)Nc1nc2ccc(Sc3ccccc3)cc2[nH]1`, the Potency entry in assay [1], in assay [2], in assay [3] and in [4] was “inactive” throughout. For the same compound, the Potency in assay [5] is 266 nM (active) and 417 nM (active); in [7] it was 266 nM (active) and 372 nM (active).
For the compound `CCCOc1ccc(C(=O)OCCN(CC)CC)cc1N`, the Potency result in assay [1], in assay [2], in [4], in [5] and in [7] was “inactive” each time. In addition, in assay [3], the Potency is 6.17 µM (active) and 6.74 µM (active).
